The source of these data is PubChem BioAssay (NCATS).

Results filed as inconclusive are left out. Activity calls are given as the source filed them. Calls come from the whole dose curve; as a rule, active = well fitted cell-killing curve with a large enough effect; inconclusive = small, poorly fitted or top-dose-only effect, or effect the other way; inactive = flat fitted curve, though single readings scatter. Where a SMILES comes first, the peptide text is derived from it. [ ]: non-standard residue; d: D form. Ala(indol-2-yl) = N[C@@H](Cc1cc2ccccc2[nH]1)C(=O)O; Aib = CC(C)(N)C(=O)O
% is set by controls: 0 for no effect and ±100 for the full control effect; potency is the fitted concentration of half-maximal effect.

This assay has as its system CAOV3. The assay can be described thus: Primary qHTS to identify gynecologic anti-cancer compounds using libraries of approved drugs and bioactive compounds (AID 1345084). Note: nearly all actives have a fitted effect of over 55% in size. The following applies: Gynecologic cancer cell panel viability, ATPlite luminescence, 48 h; series mostly up to 57.5 µM. The essentials:
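Luminescence from the ATPlite ATP-monitoring reagent indicates viable cell number; lower signal means cytotoxicity. Cells received compound 16 h after seeding and were exposed for 48 h across five concentrations.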
(In qHTS, concentration-response curves come from the screen itself.)
In the case of `O=C(OC[C@H]1O[C@@H](Oc2ccc(O)cc2CO)[C@H](O)[C@@H](O)[C@@H]1O)c1ccccc1`, the Potency entry was “inactive”.
Consider `CC(C)(NC(=O)[C@@H](N)Cc1ccc(O)cc1)C(=O)N[C@@H](Cc1cc2ccccc2[nH]1)C(=O)N[C@@H](Cc1ccccc1)C(=O)O` (H-Y[Aib][Ala(indol-2-yl)]F-OH), for which the activity change, negative = cytotoxicity is 2.52% [at 11.6 µM] (inactive).
Consider `COc1ccc2c3c([nH]c2c1)C(C=C(C)C)N1C(=O)C2CCCN2C(=O)C1C3` (centres undefined), for which the Potency result is “inactive”.
Regarding `CC(=O)OC[C@]12C[C@H](OC(=O)CC(C)C)C(C)=C[C@H]1O[C@@H]1[C@H](O)[C@@H](OC(C)=O)[C@@]2(C)[C@@]12CO2`, the Potency was 0.0891 µM (active).
On to `CC[C@H](C)[C@H](NC(=O)[C@H]1CCCCN1C)C(=O)N(COC(=O)CC(C)C)[C@H](C[C@@H](OC(C)=O)c1nc(C(=O)N[C@@H](Cc2ccc(O)cc2)C[C@H](C)C(=O)O)cs1)C(C)C`, for which the activity change, negative = cytotoxicity was -2.04% [at 1.28 µM] (inactive).
For `CC(=O)OC[C@]12C[C@H](OC(=O)CC(C)C)C(C)=C[C@H]1O[C@@H]1[C@H](O)C[C@@]2(C)[C@]12CO2`, the Potency was 4.47 µM (active).
In the case of `COC1CC(O[C@H]2CC[C@]3(C)C4CC[C@]5(C)[C@@H](C6=CC(=O)OC6)[C@@H](OC(C)=O)C[C@]5(O)C4CC[C@@H]3C2)OC(C)C1O[C@@H]1O[C@H](CO)[C@@H](O)[C@H](O)[C@H]1O` (some centres undefined), the Potency was 1.12 µM (active).
On the same count and under the same terms, the entry for `Cc1c(Cl)c(OCC(=O)N2CCN(C)CC2)nc2sc(C(=O)NC3CC3)c(N)c12` is “inactive”; for `CO[C@H]1[C@H](O)[C@H](O[C@H]2CC[C@]3(C=O)C4CC[C@]5(C)[C@H](C6=CC(=O)OC6)CC[C@]5(O)C4CC[C@@H]3C2)O[C@@H](C)[C@@H]1O` (some centres undefined) it is 0.1 µM (active); for `C[C@H]1O[C@@H](O[C@H]2CC[C@]3(C=O)C4CC[C@]5(C)[C@@H](C6=CC(=O)OC6)CC[C@]5(O)[C@@H]4CC[C@]3(O)C2)C[C@@H](O)[C@@H]1O` (some centres undefined) it is 0.112 µM (active).
As to `C[C@]12CC[C@H](O)C[C@H]1CC[C@@H]1[C@@H]2[C@H](O)C[C@]2(C)[C@@H](c3ccc(=O)oc3)CC[C@]12O`, the Potency is 0.1 µM (active).
`CC1=C[C@H]2O[C@@H]3[C@H](O)[C@@H](O)[C@](C)([C@@]2(CO)C[C@@H]1O)[C@]31CO1`: the Potency is 11.2 µM (active).
On the same count and under the same terms, to `OCc1nnc2n1-c1ccc(Cl)cc1C(c1ccccc1Cl)=NC2` belongs “inactive”.
`CC[C@H]1C2CC3[C@@H]4N(C)c5ccccc5[C@]45C[C@@H]([C@H]2[C@H]5O)N3[C@@H]1O`: the Potency entry is “inactive”.
`CO[C@@H]1C[C@H](O[C@H]2CC[C@@]3(C)C(CCC4C3CC[C@]3(C)[C@@H](C5=CC(=O)OC5)[C@@H](OC(C)=O)CC43O)C2)O[C@H](C)[C@@H]1O[C@H]1O[C@H](CO[C@@H]2O[C@H](CO)[C@@H](O)[C@H](O)[C@H]2O)[C@@H](O)[C@H](O)[C@H]1O` (some centres undefined): the Potency is 2.24 µM (active).
With `CC(=O)O[C@H]1CC[C@@]2(CI)C(=CC[C@@H]3[C@@H]2CC[C@]2(C)C(=O)CC[C@@H]32)C1`, the Potency entry was “inactive”.
Still for that read-out and setting: the figure for `C=C1[C@@H](C)[C@H]2[C@H](Cc3ccccc3)NC(=O)[C@]23OC(=O)/C=C/C(=O)CCC[C@@H](C)C/C=C/[C@H]3[C@@H]1O` is 12.6 µM (active); for `C[C@H](CCC(=O)O)C[C@H](C)C[C@H](C)C(=O)/C=C(\O)[C@H](C)C[C@H](C)C/C=C/[C@@H](C)[C@@H](O)[C@@H](C)[C@@H](O)C[C@@H]1CC[C@@](C)([C@H]2CC[C@@](C)([C@@H](C)O)O2)O1` it is “inactive”; for `CN(C)c1cc2c(cc1Sc1nc3c(N)nccc3n1CCNCC(C)(C)C)OCO2` it is 1.12 µM (active).
On to `N#CC(O[C@@H]1O[C@H](CO)[C@@H](O)[C@H](O)[C@H]1O)c1ccccc1` (some centres undefined), for which the Potency result was “inactive”.
Regarding `COC1CC(O[C@H]2CC[C@]3(C)C4CC[C@]5(C)[C@@H](C6=CC(=O)OC6)[C@@H](OC(C)=O)C[C@]5(O)C4CC[C@@H]3C2)OC(C)C1O` (some centres undefined), the Potency was 1.26 µM (active).
For `CC(=O)O[C@H]1CN2CCC1CC2`, the Potency entry was “inactive”.
On to `CC1=CC(=O)[C@@H](O)[C@]2(C)C3[C@@H](O)[C@@H]4OC(=O)[C@@H]([C@H]4C)[C@]3(C)C(=O)C[C@@H]12` (some centres undefined), for which the Potency entry was “inactive”.
Turning to `CC[C@@H]1C[C@H]2CC[C@H](O2)[C@H](C)C(=O)O[C@@H](C)C[C@@H]2CC[C@@H](O2)[C@@H](C)C(=O)O[C@H](CC)C[C@H]2CC[C@H](O2)[C@H](C)C(=O)O[C@@H](C)C[C@@H]2CC[C@@H](O2)[C@@H](C)C(=O)O1`, the Potency is 0.398 µM (active).
